In PubChem BioAssay:
Calls of active or inactive are those of the source.

What was measured:
[1] = test system: Plasmodium falciparum Sir2 (PF13_0152, Sir2A); test: Plasmodium falciparum Sir2A binding compounds – biochemical, small-molecule microarray, 635 nm fluorescence, primary screen (AID 1098); conditions: fluorescence 635 nm, higher = more signal;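 note: score merges spot fluorescence intensity with its signal-to-noise ratio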
[2] = probe aDKK1 binding to arrayed compounds – biochemical, biotinylated probe, 635/667 nm fluorescence, primary screen (AID 1099); conditions: small-molecule microarray, higher = more signal;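 note: score merges 667nm spot fluorescence with signal to noise across triplicate slides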
[3] = probe aCHRDL2 binding to arrayed compounds – biochemical, biotinylated probe, 635/667 nm fluorescence, primary screen (AID 1100); conditions: small-molecule microarray, higher = more signal
[4] = change in splice reporter luminescence, either direction, cell-based, HEK293, spliceosome inhibition project, primary screen (AID 1101); conditions: HEK293 splicing luciferase reporter, 24 h, higher = more signal, called active from +8 up or from −8 down;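 note: HEK293 cells carrying a splicing-competent luciferase reporter gene; test concentration not given here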
[5] = biological target: Fibroblast growth factor 10 (Homo sapiens) (UniProt O15520); test: compounds binding fibroblast growth factor 10 – biochemical, small-molecule microarray, 635 nm fluorescence, primary screen (AID 1102); conditions: FGF10 binding, fluorescence 635 nm, higher = more signal
Chain of Fibroblast growth factor 10 (Homo sapiens) (O15520 whole entry, looked up): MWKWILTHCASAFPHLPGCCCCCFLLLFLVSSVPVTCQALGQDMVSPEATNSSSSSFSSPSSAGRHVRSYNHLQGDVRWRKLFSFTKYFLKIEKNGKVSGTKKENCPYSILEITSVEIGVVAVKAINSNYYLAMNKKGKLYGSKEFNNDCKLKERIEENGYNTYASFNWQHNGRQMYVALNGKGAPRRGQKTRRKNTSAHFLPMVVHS

[6] = test system: glycogen synthase kinase-3 (GSK3A per assay name; protocol says GSK3B); test: compounds binding glycogen synthase kinase-3 – biochemical, small-molecule microarray, 635 nm fluorescence, GSK3A, primary screen (AID 1103); conditions: fluorescence 635 nm, higher = more signal; note: the record names both GSK3A and GSK3B
[7] = biological target: Epidermal growth factor receptor (Homo sapiens) (UniProt P00533); test: compounds binding epidermal growth factor receptor – biochemical, small-molecule microarray, 635 nm fluorescence, primary screen (AID 1104); conditions: EGFR binding, higher = more signal;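 note: score merges 667 nm emission intensity with spot signal to noise over triplicate slides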
Chain of Epidermal growth factor receptor (Homo sapiens) (P00533 whole entry, looked up): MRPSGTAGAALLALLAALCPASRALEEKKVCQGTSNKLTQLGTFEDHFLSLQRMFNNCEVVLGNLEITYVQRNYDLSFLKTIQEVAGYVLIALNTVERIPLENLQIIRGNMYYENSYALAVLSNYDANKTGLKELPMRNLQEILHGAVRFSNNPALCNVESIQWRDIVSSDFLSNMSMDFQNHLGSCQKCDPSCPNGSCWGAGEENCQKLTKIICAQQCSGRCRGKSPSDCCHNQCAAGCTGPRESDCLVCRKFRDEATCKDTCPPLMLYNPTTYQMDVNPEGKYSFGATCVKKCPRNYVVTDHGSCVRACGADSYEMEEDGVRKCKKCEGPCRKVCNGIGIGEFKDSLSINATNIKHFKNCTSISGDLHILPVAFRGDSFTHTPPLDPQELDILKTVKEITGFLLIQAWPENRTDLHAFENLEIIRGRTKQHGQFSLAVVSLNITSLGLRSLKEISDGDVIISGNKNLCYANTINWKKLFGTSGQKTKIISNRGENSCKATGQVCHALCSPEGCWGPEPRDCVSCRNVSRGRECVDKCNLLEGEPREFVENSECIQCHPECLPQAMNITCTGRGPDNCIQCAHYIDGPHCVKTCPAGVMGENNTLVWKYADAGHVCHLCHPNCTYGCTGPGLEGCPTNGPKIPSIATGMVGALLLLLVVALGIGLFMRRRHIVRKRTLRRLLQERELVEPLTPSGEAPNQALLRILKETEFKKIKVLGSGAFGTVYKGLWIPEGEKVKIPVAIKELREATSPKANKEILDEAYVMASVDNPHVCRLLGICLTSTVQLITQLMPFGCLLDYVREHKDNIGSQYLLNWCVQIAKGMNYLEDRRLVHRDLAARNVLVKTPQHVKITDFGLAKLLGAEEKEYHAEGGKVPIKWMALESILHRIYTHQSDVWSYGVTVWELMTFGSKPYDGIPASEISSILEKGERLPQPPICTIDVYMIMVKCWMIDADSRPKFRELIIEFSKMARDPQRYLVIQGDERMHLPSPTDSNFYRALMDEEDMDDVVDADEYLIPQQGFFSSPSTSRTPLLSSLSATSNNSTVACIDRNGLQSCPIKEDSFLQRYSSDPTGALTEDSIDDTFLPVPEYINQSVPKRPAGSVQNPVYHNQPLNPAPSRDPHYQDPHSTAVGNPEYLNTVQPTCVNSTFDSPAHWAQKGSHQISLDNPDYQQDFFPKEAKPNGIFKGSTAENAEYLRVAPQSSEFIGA

[8] = biological target: Follistatin-related protein 3 (Homo sapiens) (UniProt O95633); test: compounds binding follistatin-related protein 3 – biochemical, small-molecule microarray, 635 nm fluorescence, primary screen (AID 1105); conditions: FSTL3 binding, higher = more signal;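 note: score merges emission near 667 nm and signal to noise per printed spot across three slides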
Chain of Follistatin-related protein 3 (Homo sapiens) (O95633 whole entry, looked up): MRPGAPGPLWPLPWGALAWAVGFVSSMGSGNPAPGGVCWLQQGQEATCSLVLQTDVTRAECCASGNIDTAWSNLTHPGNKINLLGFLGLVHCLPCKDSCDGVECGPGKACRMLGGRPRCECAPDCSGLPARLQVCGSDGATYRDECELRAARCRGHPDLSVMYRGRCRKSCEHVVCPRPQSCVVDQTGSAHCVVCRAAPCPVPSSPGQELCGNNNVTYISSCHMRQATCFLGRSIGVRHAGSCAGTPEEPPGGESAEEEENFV

[9] = biological target: Dickkopf-related protein 1 (Homo sapiens) (UniProt O94907); test: small molecules binding DKK1 protein – biochemical, small-molecule microarray, 635 nm fluorescence scan, primary screen (AID 1106); conditions: higher = more signal;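 note: score merges emission near 667 nm with signal to noise over three replicate slides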
Chain of Dickkopf-related protein 1 (Homo sapiens) (O94907 whole entry, looked up): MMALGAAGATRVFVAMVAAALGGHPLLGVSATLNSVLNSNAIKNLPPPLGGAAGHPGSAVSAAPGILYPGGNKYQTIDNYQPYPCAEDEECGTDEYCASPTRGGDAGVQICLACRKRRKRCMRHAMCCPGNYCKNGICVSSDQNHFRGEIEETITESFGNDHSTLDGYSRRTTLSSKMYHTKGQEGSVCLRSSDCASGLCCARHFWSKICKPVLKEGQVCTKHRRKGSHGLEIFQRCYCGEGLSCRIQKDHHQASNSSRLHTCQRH

[10] = test system: Inhibin beta A chain (activin A); test: small molecules binding activin A – biochemical, small-molecule microarray, 635 nm fluorescence scan, primary screen (AID 1107); conditions: INHBA, higher = more signal;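 note: mouse activin A protein probed at 4.33 µg/mL on printed slides; score merges bound-protein fluorescence near 667 nm with spot signal-to-noise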
[11] = test system: Human papillomavirus type 1a protein E7 (residues 44-93); test: small molecules binding HPV E7 44-93 – biochemical, small-molecule microarray, residues 44-93, 635 nm fluorescence, primary screen (AID 1108); conditions: fluorescence 635 nm, higher = more signal;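 note: E7 fragment applied at 1 µg/mL in TBST for 1 h at 4 C; score combines spot fluorescence with its signal to noise ratio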
[12] = hepatitis C replication reporter changes, two-sided – Huh7 cells, luciferase reporter, HCV replication inhibitor project, primary screen (AID 1109); conditions: Huh7 HCV replicon luciferase reporter, 48 h; higher = more signal;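 note: huh7 hepatoma cells harbouring a luciferase neomycin HCV replicon reporter; luciferase luminescence as measure of HCV replicon replication; test concentration not given here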
[13] = biological target: Left-right determination factor 2 (Homo sapiens) (UniProt O00292); test: small molecules binding LEFTY2 protein – biochemical, small-molecule microarray, 635 nm fluorescence scan, primary screen (AID 1110); conditions: higher = more signal
Chain of Left-right determination factor 2 (Homo sapiens) (O00292 whole entry, looked up): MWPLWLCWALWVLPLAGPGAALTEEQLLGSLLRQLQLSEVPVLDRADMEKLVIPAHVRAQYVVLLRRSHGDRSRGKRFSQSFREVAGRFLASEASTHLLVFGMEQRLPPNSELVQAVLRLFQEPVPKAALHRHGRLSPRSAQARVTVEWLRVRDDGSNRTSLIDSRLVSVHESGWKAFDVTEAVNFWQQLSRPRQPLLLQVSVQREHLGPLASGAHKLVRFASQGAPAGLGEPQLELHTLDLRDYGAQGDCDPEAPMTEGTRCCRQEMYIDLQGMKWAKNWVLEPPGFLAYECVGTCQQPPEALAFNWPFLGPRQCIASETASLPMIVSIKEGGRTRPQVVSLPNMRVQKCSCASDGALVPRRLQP

[14] = biological target: Calmodulin-1 (Homo sapiens) (UniProt P0DP23); test: small molecules binding calmodulin-1 with EGTA – biochemical, small-molecule microarray, Cy5-labelled CALM1, profiling panel (AID 1111); conditions: Cy5-CALM1 binding fluorescence, higher = more signal;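 note: labelled calmodulin applied in Tris saline Tween buffer holding calcium plus EGTA and DTT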
[15] = biological target: Calmodulin-1 (Homo sapiens) (UniProt P0DP23); test: small molecules binding Ca-loaded calmodulin-1 – biochemical, small-molecule microarray, Cy5-labelled CALM1, plus calcium, artefact control for SMM control-protein annotation, profiling panel (AID 1112); conditions: Cy5-CALM1 binding fluorescence, higher = more signal;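 note: score merges spot fluorescence with signal to noise from triplicate slides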
[16] = probe aWnt5a binding to arrayed compounds – biochemical, biotinylated probe, 635/667 nm fluorescence, primary screen (AID 1113); conditions: small-molecule microarray, higher = more signal;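 note: score merges 667 nm fluorescence intensity with signal-to-noise per printed feature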
[17] = probe aShh binding to arrayed compounds – biochemical, biotinylated probe, 635/667 nm fluorescence, primary screen (AID 1114); conditions: small-molecule microarray, higher = more signal;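 note: probe is biotin-labelled aShh protein from a stem cell growth factor screen; measures binding of labelled protein to compounds printed on the slide; score merges feature fluorescence at 667 nm with signal-to-noise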
[18] = probe aNog binding to arrayed compounds – biochemical, biotinylated probe, 635/667 nm fluorescence, primary screen (AID 1115); conditions: small-molecule microarray, higher = more signal;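 note: probe is biotinylated aNog protein used at 0.15 µg/mL for 1 h at 4 C; z-score combines 667 nm fluorescence of each spot with its signal to noise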
[19] = biological target: Torsin-1A-interacting protein 1 (Homo sapiens) (UniProt Q5JTV8); test: compound microarray binding of lysate hLAP1 – cell lysate, small-molecule microarray, COS7 lysate, 635/667 nm fluorescence, primary screen (AID 1116); conditions: 635 nm fluorescence, higher = more signal
Chain of Torsin-1A-interacting protein 1 (Homo sapiens) (Q5JTV8 whole entry, looked up): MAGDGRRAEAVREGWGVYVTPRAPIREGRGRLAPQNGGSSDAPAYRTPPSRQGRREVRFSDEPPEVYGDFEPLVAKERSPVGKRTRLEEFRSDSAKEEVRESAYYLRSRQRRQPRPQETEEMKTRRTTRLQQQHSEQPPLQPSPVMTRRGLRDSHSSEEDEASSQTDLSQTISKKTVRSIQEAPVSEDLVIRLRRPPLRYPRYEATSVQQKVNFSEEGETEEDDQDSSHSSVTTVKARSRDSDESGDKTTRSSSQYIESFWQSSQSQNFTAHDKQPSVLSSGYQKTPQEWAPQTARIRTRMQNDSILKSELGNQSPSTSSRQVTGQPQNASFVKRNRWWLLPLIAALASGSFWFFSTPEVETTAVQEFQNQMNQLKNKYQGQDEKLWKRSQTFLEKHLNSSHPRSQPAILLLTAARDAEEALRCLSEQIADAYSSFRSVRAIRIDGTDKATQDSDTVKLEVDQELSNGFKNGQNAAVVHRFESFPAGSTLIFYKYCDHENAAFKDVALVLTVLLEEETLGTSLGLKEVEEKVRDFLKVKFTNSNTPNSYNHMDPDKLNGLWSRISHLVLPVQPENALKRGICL

[20] = biological target: Alpha-bungarotoxin (Bungarus multicinctus) (UniProt P60615); test: compounds binding labelled alpha-BTX control protein – biochemical, small-molecule microarray, Alexa647 label, 635/667 nm fluorescence, artefact control for SMM control protein annotation, profiling panel (AID 1117); conditions: alpha-BTX-A647 binding fluorescence, higher = more signal
Chain of Alpha-bungarotoxin (Bungarus multicinctus) (P60615 whole entry, looked up): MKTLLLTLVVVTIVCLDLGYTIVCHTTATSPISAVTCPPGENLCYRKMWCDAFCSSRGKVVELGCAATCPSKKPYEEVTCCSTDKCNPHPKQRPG

| SMILES | composite z-score [1] | composite z-score [2] | composite z-score [3] | z-score [4] | composite z-score [5] | composite z-score [6] | composite z-score [7] | composite z-score [8] | composite z-score [9] | composite z-score [10] | composite z-score [11] | z-score [12] | composite z-score [13] | composite z-score [14] | composite z-score [15] | composite z-score [16] | composite z-score [17] | composite z-score [18] | composite z-score [19] | composite z-score [20] |
| --- | --- | --- | --- | --- | --- | --- | --- | --- | --- | --- | --- | --- | --- | --- | --- | --- | --- | --- | --- | --- |
| CCOC(=O)C1=CC[C@@H](c2ccccc2)N(S(=O)(=O)c2ccc(C)cc2)[C@H]1C(=O)OCC | -0.0664 | 0.955 | 1.02 | -0.287 (inactive) | 0.605 | 1.13 | 0.117 | 0.533 | -0.249 | 1.04 | 0.841 | -3.08 | -0.0319 | 0.784 | 0.289 | 0.177 | 0.77 | 0.137 | 0.962 | 0.384 |
| CCOC(=O)C[C@H]1[C@H](OC(=O)Cc2ccc3c(c2)OCO3)[C@@H](NC(=O)c2ccc(-c3ccccc3)cc2)c2cc(OCCCO)ccc2N1C(=O)c1ccccc1 | 0.377 | -0.0183 | -0.228 | -0.586 (inactive) | 0.602 | 0.367 | 0.457 | 0.612 | 0.247 | 0.235 | 1.06 | -1.25 | 0.525 | 0.326 | -0.0305 | -0.113 | 0.0483 | -0.287 | 0.42 | 0.815 |
| CCCNC(=O)[C@@H]1c2ccccc2C(=O)N(Cc2ccccc2)[C@H]1c1ccc(CO)cc1 | 0.405 | -0.0972 | 0.933 | 0.0373 (inactive) | -0.239 | 0.0282 | -0.592 | -0.637 | -0.744 | -0.217 | 0.656 | -0.481 | -0.595 | -0.0977 | -1.35 | -0.152 | -0.138 | -0.216 | 0.142 | 0.918 |
| COc1ccc([Si](C)(C)[C@H]2[C@H](CCn3cc(CCO)nn3)O[C@@]3(C(=O)N(Cc4ccc(N5CCOC5=O)cc4)c4ccccc43)[C@@H]2C)cc1 | 1.51 | -0.0848 | 0.236 | -0.188 (inactive) | 0.209 | 0.625 | -0.0252 | 0.642 | 0.141 | 0.766 | 0.469 | -4.2 | -0.129 | 0.122 | 0.0117 | -0.124 | 0.0469 | 0.0581 | 1.03 | 1.27 |
| CCN(CC)c1ccc(N2CC=CC34O[C@@H]5/C=C\CCCOC(=O)C5[C@H]3C(=O)N(C(CO)C(C)C)[C@@H]4C2=O)cc1 (stereo not given in full) | 1.23 | -0.252 | -0.0922 | 0.167 (inactive) | -0.711 | -0.748 | -1.05 | -0.8 | -0.681 | 1.11 | -0.22 | -0.132 | -0.393 | -0.956 | -1.15 | -0.0758 | -0.221 | -0.164 | -0.0861 | -0.692 |
| CC(C)OC(=O)CC(=O)CC(O)c1ccc(C#N)cc1 (stereo not given) | -0.165 | 0.715 | 1.23 | -1.74 (inactive) | 0.169 | 0.148 | -0.361 | 0.078 | -0.997 | 0.891 | 0.443 | -0.259 | -0.461 | -1.49 | -1.46 | -0.0405 | -0.156 | -0.397 | 1.67 | 1.75 |
| O=C1O[C@@H](c2ccccc2)[C@@H](c2ccccc2)N2[C@@H](c3ccccc3OCCO)[C@]3(C(=O)Nc4ccc(C#CC5(O)CCCCCC5)cc43)[C@@H](C(=O)Nc3nc4ccccc4s3)[C@H]12 | 1.04 | -0.0444 | -0.0735 | 0.554 (inactive) | 0.68 | 1.25 | 0.369 | 0.996 | 0.28 | 0.251 | 1.38 | -3.09 | 0.628 | 0.688 | 0.226 | -0.0495 | -0.0685 | -0.0065 | 0.367 | 0.744 |
| COC(=O)[C@@]1(Cc2ccccc2)[C@H]2c3cc(C(=O)N(C)C)n(Cc4cc(C)n(C)n4)c3C[C@H]2CN1C(=O)c1ccccc1 | 1.32 | 0.866 | 0.947 | -1.26 (inactive) | 0.0408 | 0.764 | 0.3 | 0.642 | -0.72 | 1.11 | 1.02 | -0.995 | -0.279 | 1.8 | 0.908 | -0.319 | -0.465 | -0.199 | 3.2 | 0.285 |
| CN1C(=O)C2C(C1=O)C1C=C(CCCO)C2C(c2cccs2)N1C (stereo not given) | 1.78 | -0.722 | -0.681 | -0.0035 (inactive) | 0.248 | -0.76 | -0.106 | -0.473 | -0.559 | 0.561 | 0.0537 | -0.999 | -0.676 | 0.203 | 0.451 | -0.0462 | 0.469 | -0.395 | -0.646 | -0.513 |
| CC(C)N1C(=O)[C@@]2(c3ccc([N+](=O)[O-])cc3)CC(=O)N(CC34CC5CC(CC(C5)C3)C4)[C@@H]2c2ccc(CO)cc21 | -0.732 | -0.0981 | 0.226 | 0.477 (inactive) | -0.51 | -0.829 | -1.81 | -0.603 | -0.734 | 0.0207 | -1.28 | -1.21 | -1.36 | -0.251 | 0.134 | -0.316 | -0.208 | 0.705 | -0.742 | -0.12 |
| COc1cc(C(O)C2C=CC3C(=O)N(c4ccccc4)C(=O)C3N2Nc2ccc(C#N)cc2)cc(OC)c1OC (stereo not given) | 1.4 | 1.45 | 1.34 | 1.22 (inactive) | 1.17 | 1.33 | -0.209 | 1.25 | -0.536 | 0.0506 | 0.626 | 0.0783 | 0.305 | 2.23 | 1.19 | 0.0115 | 0.214 | 1.42 | 1.52 | 2.79 |
